The source of these data is PubChem BioAssay (Tox21).

Several values for one entry are separate records, joined by “and”; a condition that tells them apart may be missing. Equal entries are not always repeated. Records with an inconclusive call do not appear. Activity calls are given as the source filed them. The call rests on the fitted dose curve; in most records, active means well fitted inhibition curve with a large enough effect in the signal ratio in the repeat runs; inconclusive means weak or mixed curves, or effect the other way; inactive means flat fitted curve, though single readings scatter; the % refers to the signal ratio.
Potency means the concentration at half of the fitted maximal effect.

The assay can be described thus: qHTS assay for small molecule disruptors of the mitochondrial membrane potential (AID 720635). To be noted: HepG2 mitochondrial membrane potential, Mito-MPS dye ratio; series mostly up to 83.2 µM. The text has this:
U.S. Tox21 Program National Center for Advancing Translational Sciences [NCATS] NIH Chemical Genomics Center [NCGC] U.S. Environmental Protection Agency [EPA] National Institutes of Environmental Health Sciences [NIEHS] National Toxicology Program [NTP] U.S. Food and Drug Administration [FDA] Tox21 Assay Overview: Mitochondrial membrane potential (MMP), one of the parameters for mitochondrial function, is generated by mitochondrial electron transport chain that creates an electrochemical gradient by a series of redox reactions. This gradient drives the synthesis of ATP, a crucial molecule for various cellular processes. Measuring MMP in living cells is commonly used to assess the effect of chemicals on mitochondrial function. […] The dye accumulates in the mitochondria of healthy cells as aggregates, with red fluorescence. The mitochondrial potential collapses and the dye can no longer accumulate in the mitochondria and remains in the cytoplasm in monomers, with green fluorescence.
Tox21 Assay Protocol Summary: 2,000 HepG2 cells in 5 uL/well were dispensed into black, clear-bottom 1536-well plates using a Multidrop Combi (Thermo Scientific) dispenser. The assay plates were incubated overnight at 37C to allow cells to attach to the wells, followed by the transfer of 23 nL compound or DMSO vehicle by a pin tool (Kalypsys). The plates were incubated for 1 hr at 37C and 5% CO2, followed by the addition of 5 uL of 2X Mito-MPS dye (BD Biosciences) into each well using Flying Reagent Dispenser (Aurora Discovery) and then following 30 min incubation at 37C. Fluorescence intensity (490nm excitation and 535nm emission for monomers; and 540nm excitation and 590nm emissions for aggregates) was measured using an Envision plate reader.
`C[C@@H]1CC[C@H]2C(C)(C)[C@H]3C[C@@]12CC[C@@]3(C)O`: the Potency is 61 µM (active).
Next, `C/C=C/C(=O)Oc1c(CCCCCC(C)C)cc([N+](=O)[O-])cc1[N+](=O)[O-]`: 0.109 µM (active); `Cc1ccc(N)cc1O`: 17.2 µM (active); `CC(C)(C)C1=CC(=O)C=C(C(C)(C)C)C1=O`: 7.7 µM (active).
For the compound `CC(C)=C1CC[C@@H](C)CC1=O`, the Potency result was “inactive”.
Under `CC1=C(/C=C/C(C)=C/C=C/C(C)=C/C(=O)Nc2ccc(O)cc2)C(C)(C)CCC1` stands 3.35 µM (active) and 2.8 µM (active); under `C[n+]1c2cc(N)ccc2cc2ccc(N)cc21` (tested in a mixture with another compound), 0.668 µM (active).
With `O=C(O)c1cccc(Cl)n1`, the Potency result is “inactive”.
As for `Oc1ccc(-c2ccc(O)cc2)cc1`, the Potency was 43.5 µM (active).
Regarding `C=C[C@](C)(O)CC[C@@H]1[C@@]2(C)CCCC(C)(C)[C@@H]2CC[C@@]1(C)O`, the Potency was 43.3 µM (active).
In the case of `NC1(c2ccc(-c3nc4ccn5c(=O)[nH]nc5c4cc3-c3ccccc3)cc2)CCC1`, the Potency is 13.3 µM (active).
Under `O=C1OC(=O)c2cccc3cccc1c23` stands 2.76 µM (active); under `O=S(=O)(O)CCCN1CCOCC1`, “inactive”; under `CCCCCCCCCCCCCCCC`, “inactive”.
`CCCCCCCCCCCC(=O)N(CC)CC`: the Potency result is “inactive”.
For the compound `O=C1C=CC(=O)N1c1ccccc1`, the Potency was 48.6 µM (active).
As to `O=C1NC2CCCCN2C12CCN(CCCN1c3ccccc3CCc3ccc(Cl)cc31)CC2` (stereo not given), the Potency entry is “inactive”.
Take `CCC(C)(C)c1cc(O)c(C(C)(C)CC)cc1O`: the Potency was 4.86 µM (active).
Turning to `C[C@@]12C(=O)OC(=O)[C@]1(C)C1CCC2O1`, the Potency is 0.101 µM (active).
Next, `S=P(N1CC1)(N1CC1)N1CC1`: “inactive”.
As for `O=C1NCN(c2ccccc2)C12CCN(CCCC(c1ccc(F)cc1)c1ccc(F)cc1)CC2`, the Potency was 19.7 µM (active).
For the compound `C=CCCCCCCC=C`, the Potency result is “inactive”.
In the case of `NC(=O)c1nc(-c2cccc(-c3cc(F)ccc3OCC(F)(F)C(F)(F)F)c2)n[nH]1`, the Potency was 9.69 µM (active).
For `CN(C)c1ccc(N=NS(=O)(=O)O)cc1`, the Potency is 2.17 µM (active).
In the case of `NC(=O)c1ccccc1N`, the Potency entry is “inactive”.
In the case of `CCCCCCC(C)OC(=O)COc1nc(F)c(Cl)c(N)c1Cl` (stereo not given), the Potency was 61.1 µM (active).
`COCC(=O)O[C@]1(CCN(C)CCCc2nc3ccccc3[nH]2)CCc2cc(F)ccc2[C@@H]1C(C)C`: the Potency was 3.35 µM (active).
For `CCN1CCN(c2cc(-c3ccc(F)cc3)c3c(n2)CCCCCC3)CC1`, the Potency result is “inactive”.
Next, `Cc1occc1SSc1ccoc1C`: “inactive”; `CCC(=O)OCCc1ccccc1`: “inactive”; `C/C=C/C=N/NC(=O)c1ccncc1`: “inactive”.
`CC(=O)Nc1ccc(O)cc1`: the Potency result was “inactive”.
Under `O=C1OC(OC(=O)c2cccnc2Nc2cccc(C(F)(F)F)c2)c2ccccc21` (stereo not given) stands 24.8 µM (active); under `CCCCCCOc1ccc(O)cc1`, 12.2 µM (active); under `Oc1ccc(-c2ccccc2)c(Cl)c1`, 8.63 µM (active).
Next, `NCCCCCCNCCCCCCN`: “inactive”.
In the case of `Cc1c(-c2ccc(O)cc2)n(Cc2ccc(OCCN3CCCCCC3)cc2)c2ccc(O)cc12`, the Potency is 10.6 µM (active).
Consider `CC(=O)Oc1ccc(C2(c3ccc(OC(C)=O)cc3)Oc3ccccc3NC2=O)cc1`, for which the Potency is 23.7 µM (active).
Regarding `Cc1oc(-c2ccccc2)nc1CCOc1ccc(C[C@H](Nc2ccccc2C(=O)c2ccccc2)C(=O)O)cc1`, the Potency was 61.1 µM (active).
As for `[O]=[Zr]`, the Potency result was “inactive”.
